For 40 molecules, Potency results are on record in PubChem BioAssay (Tox21).

Where “and” joins values, the source holds several entries; their conditions need not be identical. Equal entries are not always repeated. Results filed as inconclusive are left out. Where a call stands in place of a potency, no number is given. Calls of active or inactive are those of the source. Calls come from the whole dose curve; as a rule, active = well fitted activation curve with a large enough effect in the signal ratio in the repeat runs (not every such curve was filed as active); inconclusive = weak or mixed curves; inactive = flat fitted curve, though single readings scatter; the % refers to the signal ratio.
Potency is the fitted concentration of half-maximal effect.

A short description of the assay: qHTS assay to identify small molecule agonists of H2AX (AID 1224845). The following applies: CHO-K1 phospho-H2AX Ser139 HTRF, 3 h; series mostly up to 154 µM. The text has this: National Center for Advancing Translational Sciences [NCATS]
NIH Chemical Genomics Center [NCGC]
U.S. Environmental Protection Agency [EPA]
National Institutes of Environmental Health Sciences [NIEHS]
National Toxicology Program [NTP]
U.S. Food and Drug Administration [FDA]
HTRF phospho-H2AX (Ser139) assay (Cisbio Bioassays, US) enables the quantitative detection of the histone variant H2AX when phosphorylated on serine 139. When double-stranded DNA breaks, either by ionizing radiation or endogenous physiological processes, H2AX becomes phosphorylated at Ser139. This phospho-Ser139 serves as a sensitive biomarker for the detection of such breaks, localizing the site of DNA repair. So, HTRF phospho-H2AX Ser139 is a pertinent assay to study genome stability, the cell cycle, DNA repair, and it serves as a biomarker for cancer, and to understand aging. Wild type CHO-K1 cells were used to identify the inducers of Phospho-H2AX Ser 139 from the Tox21 10K compound collections.
Tox21 Assay Protocol Summary:
The CHO-K1 cells suspended in culture medium containing 10% FBS were dispensed at 1000 cells/ 3 ul/well in 1536-well white wall/solid bottom plates (Greiner Bio-One North America, NC) using a Multidrop Combi (Thermo Fisher Scientific Inc., Waltham, MA). After the assay plates were incubated at 37C overnight, 23 nl of compounds at 15 concentrations (from 5-48 columns) or positive control (from 1 to 4 columns) were transferred to the assay plates using a Pintool station (Wako, San Diego, CA) into each well resulting in a final DMSO concentration of 0.76%. After 3hr incubation at 37C, 1 uL/well Supplemented Lysis buffer (diluted 100 fold blocking reagent in lysis buffer) (HTRF Phospho-H2A.X (S139) Assay kit from Cisbio US Inc., Bedford, MA) was added using a Flying Reagent Dispenser (FRD) (Aurora Discovery, CA). After 10sec spin at 1000 rpm in a plate centrifuge, the assay plates were incubated at room temperature for 30 min. Then followed by the addition of 1 uL/well detection buffer (containing a mixture of two antibodies, one labeled with cryptate, Anti pH2AX (S139)-K and another labeled with d2, Anti H2AX-d2) using FRD. After incubation at room temperature for 24 hr, the time resolved fluorescence at excitation 320 nm and emissions at 665 nm and 620 nm was measured using an Envision plate reader (PerkinElmer, Waltham, MA).
Consider `C[N+](C)(C)CC1CO1` (stereo not given), for which the Potency entry was “inactive”.
In the case of `CCCN(CCOc1c(Cl)cc(Cl)cc1Cl)C(=O)n1ccnc1`, the Potency entry was “inactive”.
On to `O=C(O)C(O)C(O)C(=O)O` (stereo not given), for which the Potency result was “inactive”.
Next, `CC[N+]1(CCOC(=O)C(O)(c2ccccc2)c2ccccc2)CCCCC1`: “inactive”; `CCCBr`: “inactive”; `O=C(O)c1cc(Cl)ccc1Cl`: “inactive”.
With `O=C1c2ccccc2C(=O)N1SC(Cl)(Cl)Cl`, the Potency is 9.93 µM (active) and 16 µM (active).
`NNCCO`: the Potency entry is “inactive”.
With `CCOC(=O)C1OC1(C)c1ccccc1` (stereo not given), the Potency result is “inactive”.
On to `C=CC(=O)OCC`, for which the Potency result is “inactive”.
As for `CCC1CCC(=O)O1` (stereo not given), the Potency result is “inactive”.
For the molecule `CN1CC[C@]23c4c5ccc(O)c4O[C@H]2[C@@H](O)CC[C@H]3[C@H]1C5`, the Potency entry was “inactive”.
For the molecule `CCCC[P+](CC)(CCCC)CCCC` (tested in a mixture with another compound), the Potency entry was “inactive”.
Turning to `FC(Cl)(Cl)C(F)(Cl)Cl`, the Potency result was “inactive”.
As for `C=CC(=O)NC(C)(C)CC(C)=O`, the Potency result was “inactive”.
On to `O=[N+]([O-])c1cc(Cl)c(Cl)cc1Cl`, for which the Potency entry is “inactive”.
For `C[N+](C)(C)CCOC(=O)C(O)(c1ccccc1)c1ccccc1`, the Potency result was “inactive”.
As to `CC(C)(C)CC(C)(C)c1ccc(O)cc1`, the Potency was 89.8 µM (active).
`O=C(O)c1cc(I)cc(I)c1I`: the Potency entry is “inactive”.
For `C=CCc1ccc(OC(=O)Cc2ccccc2)c(OC)c1`, the Potency result is “inactive”.
As for `CCCCCBr`, the Potency entry is “inactive”.
As to `COC1CC(=C(c2cccs2)c2cccs2)C[N+](C)(C)C1` (stereo not given), the Potency result was “inactive”.
For `O=C(Cc1ccccc1)c1ccccc1`, the Potency entry is “inactive”.
Next, `Clc1ccc2ccccc2c1`: “inactive”.
Take `CC(C)(C)N(NC(=O)c1ccc(Cl)cc1)C(=O)c1ccccc1`: the Potency entry was “inactive”.
For `C1CCNCC1`, the Potency entry was “inactive”.
Next, `COc1ccc(C(O)(c2cncnc2)C2CC2)cc1` (stereo not given): “inactive”; `C[N+]1(CCF)[C@@H]2CC[C@H]1CC(OC(=O)C(O)(c1ccccc1)c1ccccc1)C2` (stereo not given in full): “inactive”.
As to `CC(C)OC(=O)Cc1ccccc1`, the Potency result is “inactive”.
Next, `C[C@H]1[C@@H]2Cc3ccc(O)cc3[C@@]1(C)CCN2C`: “inactive”; `CCCCC(CC)COC(=O)c1c(Br)c(Br)c(Br)c(Br)c1C(=O)OCC(CC)CCCC` (stereo not given): “inactive”; `[Cl-].[Cl-].[Hg+2]`: 1.26 µM (active) and 1.42 µM (active).
With `CCSCc1ccccc1OC(=O)NC`, the Potency result is “inactive”.
For `COc1ccc2c(c1OC)C(=O)O[C@H]2[C@@H]1c2cc3c(cc2CCN1C)OCO3`, the Potency entry was “inactive”.
Consider `Cc1nc(N(C)C)nc(OC(=O)N(C)C)c1C`, for which the Potency entry is “inactive”.
Next, `CN[C@@H](C)[C@H](O)c1ccccc1`: “inactive”; `CCNC(=O)NC(=O)/C(C#N)=N/OC`: “inactive”.
On to `C[Si](Cn1cncn1)(c1ccc(F)cc1)c1ccc(F)cc1`, for which the Potency result is “inactive”.
Consider `O=C(O)C(F)(F)C(F)(F)C(F)(F)C(F)(F)C(F)(F)F`, for which the Potency result was “inactive”.
For `Nc1ccccc1C(=O)OCCc1ccccc1`, the Potency entry was “inactive”.
